The nature of assay [1]: NCI Yeast Anticancer Drug Screen. Data for the rad50 strain (AID 155).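 Further: 0% = growth of vehicle-only cultures of the same strain.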 The settings on record: S. cerevisiae rad50 strain growth inhibition; at 50.0 µM; stronger effect = higher value. The method in brief: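 Readout: growth inhibition relative to vehicle-treated cultures. Compound exposure was carried out in a genetically defined yeast strain deficient in DNA damage repair.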
Assay [2] can be described thus: NCI Yeast Anticancer Drug Screen. Data for the mec2-1 strain (AID 157). As to conditions: S. cerevisiae mec2-1 strain, at 50.0 µM, stronger effect = higher value. In short, it runs like this:
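Compounds were applied to mec2-1 yeast cells. Their growth was then compared with that of vehicle-treated cultures to give growth inhibition.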

Assay [3] can be described thus: NCI Yeast Anticancer Drug Screen. Data for the sgs1 mgt1 strain (AID 161).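 Further: 0% = growth of cultures given vehicle only.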 As to conditions: S. cerevisiae sgs1 mgt1 strain, at 50.0 µM, stronger effect = higher value. The method in brief: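 This yeast growth screen uses a strain with defined DNA-repair lesions; compound-treated growth is compared with vehicle-treated growth.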
Assay [4] is described as follows: NCI Yeast Anticancer Drug Screen. Data for the cln2 rad14 strain (AID 165).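 Further: 0% = growth equal to vehicle treated cultures.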 The settings on record: S. cerevisiae cln2 rad14 strain, at 50.0 µM, stronger effect = higher value. In short, it runs like this: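 Strain: cln2 rad14 yeast, altered in cell cycle control and DNA damage repair. Read-out: growth inhibition vs vehicle.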
Assay [5] can be described thus: NCI Yeast Anticancer Drug Screen. Data for the bub3 strain (AID 167). As to conditions: S. cerevisiae bub3 mutant strain, at 50.0 µM, stronger effect = higher value. In short, it runs like this:
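Readout: yeast growth inhibition, expressed relative to vehicle-only wells. The test organism is a mutant strain from a panel with lesions in DNA repair or checkpoint genes.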

The nature of assay [6]: NCI Yeast Anticancer Drug Screen. Data for the mlh1 rad18 strain (AID 175). As to conditions: S. cerevisiae mlh1 rad18 strain growth inhibition; at 50.0 µM; stronger effect = higher value. The method in brief:
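A repair-deficient yeast strain is exposed to test compound, and growth is scored relative to vehicle-treated controls.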

This is part of a sample that, as a whole, favours compounds with a hit. Of some 79,000 tested, about 15% had one in any assay. A number with no mark means an inactive call. Calls of active or inactive are those of the source. No stated cut-off is given here; in the data, active means growth inhibition above about 70%; inactive means the rest.

For `CC(C)(N)C(=O)N[C@@H]1C(=O)N2[C@@H]1SC(C)(C)[C@@H]2C(=O)O`, the growth inhibition in assay [1] is 8.4%; in assay [2], 3.55%; in assay [3] it was -19.2%; in assay [4], -0.95%; in assay [5] it was 5.9%; in assay [6], 4%.

For the molecule `CC(C)CC(=O)NC(Nc1ccc(S(=O)(=O)Nc2ncccn2)cc1)(C(F)(F)F)C(F)(F)F`, the growth inhibition in assay [1] is -2.9%; in assay [2] it was -9.95%; in assay [3], 14.3%; in assay [4], 20.6%; in assay [5], -5.8%; in assay [6] it was 6.8%.

With `CC1=C(CCCO)/C(=N\O)CCC1`, the growth inhibition was 3.75% in assay [1]; -1.75% in assay [2]; -3% in assay [3]; -30.4% in assay [4]; 17.5% in assay [5]; -28% in assay [6].

As to `O=c1c2ccccc2oc2nc3ccc(Cl)cc3n12`, the growth inhibition in assay [1] is -6.3%; in assay [2], -7.5%; in assay [3], 0.45%; in assay [4], -30.9%; in assay [5], 10.6%; in assay [6], -1.85%.

As for `CC(C)(C)NCC(CN1CCOCC1)C(=O)c1ccccc1` (stereo unspecified), the growth inhibition in assay [1] was 48.5%; in assay [2], 70.1% (active); in assay [3] it was 57%; in assay [4], 52.6%; in assay [5], 74.2% (active); in assay [6], 90.2% (active).

Take `CC(C)(C)c1ccc2c(c1)C(C)(C)CCC2(C)C`: the growth inhibition in assay [1] was 12.8%; in assay [2], 0.8%; in assay [3] it was 3.05%; in assay [4] it was -52.6%; in assay [5] it was 8.3%; in assay [6] it was 19.2%.

As to `O=C(O)C(Br)C(Br)C(=O)Nc1cccc2ccccc12` (stereo unspecified), the growth inhibition was 98.8% (active) in assay [1]; 99.1% (active) in assay [2]; 99.2% (active) in assay [3]; 99.2% (active) in assay [4]; 98.9% (active) in assay [5]; 98.8% (active) in assay [6].

Turning to `S=C(NCc1cccnc1)Nc1ccc(Cl)c(Cl)c1`, the growth inhibition in assay [1] is 26.8%; in assay [2] it was 13.3%; in assay [3], 27.9%; in assay [4], 5.85%; in assay [5], 27.6%; in assay [6], 13.7%.

Consider `O=C1C(=Cc2cccc(O)c2)N=C(c2ccccc2)N1n1c(-c2ccccc2)nc2ccccc2c1=O`, for which the growth inhibition in assay [1] was -14.3%; in assay [2] it was 5.15%; in assay [3], 25.8%; in assay [4], 14.7%; in assay [5], -1.75%; in assay [6], 11.9%.

Take `CCCCCCCCCCCCCCCCC/C(CC)=N/Nc1ccc([N+](=O)[O-])cc1[N+](=O)[O-]`: the growth inhibition is -16.9% in assay [1]; 3.9% in assay [2]; -24.6% in assay [3]; -38.8% in assay [4]; -3.2% in assay [5]; -9.1% in assay [6].

As for `C=C(Cl)CSc1ncnc2nc[nH]c12`, the growth inhibition in assay [1] is 34.5%; in assay [2] it was 22.9%; in assay [3], 18.2%; in assay [4] it was 8.05%; in assay [5] it was 30.6%; in assay [6], 36.4%.

As to `O=C(NC(Nc1ccc(F)c(Cl)c1)(C(F)(F)F)C(F)(F)F)OCc1ccccc1`, the growth inhibition is -1.35% in assay [1]; -1.05% in assay [2]; -23.1% in assay [3]; 3.1% in assay [4]; -5.5% in assay [5]; 24.3% in assay [6].

As to `CCC(Cc1ccccc1)C1=NC(C)(C)CC(C)O1` (stereo unspecified), the growth inhibition in assay [1] was 1.2%; in assay [2], 3.95%; in assay [3], -5.25%; in assay [4], -20.6%; in assay [5], -1.4%; in assay [6], 25.4%.

Regarding `C/C(CCC1CCCCC1)=N/NC(N)=O`, the growth inhibition in assay [1] was 14.6%; in assay [2] it was 15.8%; in assay [3], 5.25%; in assay [4], 14.7%; in assay [5], 12.7%; in assay [6], -18.4%.

Take `O=c1c2ccccc2[nH]c2ccc(Cl)cc12`: the growth inhibition in assay [1] was 47.6%; in assay [2], 13.9%; in assay [3], 24.9%; in assay [4], 21.6%; in assay [5] it was -9.65%; in assay [6] it was 61.1%.

For the molecule `COc1ccc(OC)c2nc3c(C(=O)NCCN(C)C)cccc3nc12`, the growth inhibition in assay [1] is -15.7%; in assay [2], -25.5%; in assay [3] it was -55.7%; in assay [4] it was -35.2%; in assay [5], -31.4%; in assay [6], -68.1%.

In the case of `O=C(/C=C/c1ccccc1)Nc1ccc([N+](=O)[O-])cc1Cl`, the growth inhibition in assay [1] is 4.75%; in assay [2] it was 10.7%; in assay [3] it was 12%; in assay [4] it was -1.95%; in assay [5], 26.2%; in assay [6] it was 18.5%.

As for `C=CCNC(=S)NNC(=O)c1ccncc1`, the growth inhibition is -19.8% in assay [1]; -10.3% in assay [2]; -21.6% in assay [3]; -82.8% in assay [4]; 2.4% in assay [5]; -23.8% in assay [6].

Regarding `COc1cccc([B-]23OCC[N+]2(CNC(=O)c2ccccc2O)CCO3)c1` (stereo unspecified), the growth inhibition in assay [1] was 29.6%; in assay [2], 2.95%; in assay [3], 12.9%; in assay [4], 6.75%; in assay [5] it was -3.25%; in assay [6], 19.4%.

`COc1cc([N+](=O)[O-])c(C)cc1Br`: the growth inhibition is 3.55% in assay [1]; 3.75% in assay [2]; 4.45% in assay [3]; -18.3% in assay [4]; -10.5% in assay [5]; 9.45% in assay [6].

`Nc1nc(Cc2ccccc2)c(-c2ccccc2)c(-c2nc(N)nc(Cc3ccccc3)c2-c2ccccc2)n1`: the growth inhibition in assay [1] was -9.6%; in assay [2], 14.4%; in assay [3], -26.4%; in assay [4], -5.15%; in assay [5], -5.2%; in assay [6] it was 7.85%.

These data come from PubChem BioAssay (NCI).
